± gives the standard deviation of the averaged measurements. In all, about 25,000 sequences were measured (“ln(normalized median fluorescence intensity)”: median about 7.9, highest 2% from about 11 on). Shown is part of a subset that was picked to be rich in the highest values.

The test relates to PfAP2-I AP2 domain 3 (GST-tagged). Description: gcPBM binding intensity (ln(normalized median fluorescence intensity)); higher = stronger DNA binding. In outline: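 GST-tagged P. falciparum DNA-binding domains produced in E. coli were incubated for 1 h on an Agilent 4 × 180k array of primer-extended double-stranded 36-bp intergenic genomic probes with negative controls. Binding intensity is the highest Masliner-normalised natural-log median intensity across replicate spots of either probe orientation, with bound protein detected by Alexa488 anti-GST antibody at 488 nm.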
For “GATATATAATATAATACACACATTTTATGAATGTAA [CACACA_site24]”, the “gcPBM binding intensity (ln)” value was found to be 7.66 ± 0.32.

“TTTTATGTTCTTAATGCACACTTATAAGTATCTTAT [CACACA_site4895]”: the “gcPBM binding intensity (ln)” value is 11.4 ± 0.72.

Regarding “TGTGCACATAATTAGTGTACATTTTTTATTTAGACA [XGTACX_site317]”, the “gcPBM binding intensity (ln)” value turned out to be 10.3 ± 0.88.

With CATGCCTTTAAAAAGGTGCAAACATTTTCACAAACA, the “gcPBM binding intensity (ln)” value was determined as 10.4 ± 0.35.

For “AATAAATAGATAAGCACACAAGCATATAGACATATA [CACACA_site222]”, the “gcPBM binding intensity (ln)” value was 7.72 ± 0.49.

As for “AATAAAATGAGATGTTGTACAGTTTTGATATATGCA [XGTACX_site3052]”, the “gcPBM binding intensity (ln)” value turned out to be 7.96 ± 0.19.

In the case of “TACTTTTCTTAAAGATGTACGTTTTAAAAATAAAAT [XGTACX_site14]”, the “gcPBM binding intensity (ln)” value was 7.81 ± 0.2.

As to “CAATATTATTATATTTGTACACATGCGTATTTTTTA [XGTACX_site4154]”, the “gcPBM binding intensity (ln)” value was determined as 7.74 ± 0.47.

In the case of “TTTCTGTGTTTTGGTTGTACACACGCTACATTATAT [XGTACX_site5669]”, the “gcPBM binding intensity (ln)” value was determined as 8.53 ± 0.67.

On to “ATAAGATAGGCATATACACACATTTATTTACAGATA [CACACA_site5754]”, for which the “gcPBM binding intensity (ln)” value came out at 7.71 ± 0.67.

Take “TTATATGCATAAAAAGGTACACATATATAAATAAAT [XGTACX_site6894]”: the “gcPBM binding intensity (ln)” value turned out to be 8.23 ± 0.4.

On to “TGCTATATAATATGAGCACACATAAGATTTGGTGTT [CACACA_site8148]”, for which the “gcPBM binding intensity (ln)” value amounted to 8.05 ± 0.6.

In the case of TTTGGAATATTAATTGTGCACTTAAAAAGTTAATTA, the “gcPBM binding intensity (ln)” value stood at 11 ± 0.35.

Consider “AAATATTATAGCACCACACACTTATTTTATATATAT [CACACA_site5281]”, for which the “gcPBM binding intensity (ln)” value is 10.8 ± 0.86.

In the case of “GATTAACAACATATTAGTACATATATTATATATATA [XGTACX_site7646]”, the “gcPBM binding intensity (ln)” value amounted to 8.61 ± 0.23.

Regarding “ATAGTAATGCATAAATATATATTATATATATATATA [XGTACX_negctrl_site576]”, the “gcPBM binding intensity (ln)” value stood at 9.21 ± 0.49.

As to TTTTTGTTATTATGTGTGCACATATATATATATATA, the “gcPBM binding intensity (ln)” value worked out at 10.3 ± 0.31.

With “AAAGAAAACGGACTTTGTACTTAAATATAATATAAA [XGTACX_site8585]”, the “gcPBM binding intensity (ln)” value amounted to 7.69 ± 0.34.

As for “ATATTTCTGTGTGGATGTACATTATTAGCAGGCTTT [XGTACX_site6496]”, the “gcPBM binding intensity (ln)” value came out at 8.12 ± 0.73.

Turning to “AAAAAAAAAGAAAAATGTACATACATAAATATATAT [XGTACX_site5664]”, the “gcPBM binding intensity (ln)” value stood at 7.77 ± 0.68.

Take “TATTCAATACTTAATGCACACAATAAAAAAAATATG [CACACA_site2467]”: the “gcPBM binding intensity (ln)” value is 10.9 ± 0.71.

“TATTATAATATATTTGTGCACATAATACCTCCGCTA [GTGCAC_site9570]”: the “gcPBM binding intensity (ln)” value is 10.7 ± 0.18.

Take “TTAAAAGTTATGGATACACACATATAAATATAGATT [CACACA_site7175]”: the “gcPBM binding intensity (ln)” value was 7.57 ± 0.42.

Regarding TGTAAAATATAAAAAGTGCATTTCTTTTAATATGAT, the “gcPBM binding intensity (ln)” value amounted to 9.96 ± 0.19.

For “AATATTATAAATGATACACACTTAAAATACACGCAC [CACACA_site7305]”, the “gcPBM binding intensity (ln)” value stood at 8.71 ± 0.22.

Consider “ATAATATTTTATATAGTGCATTTGCTCATTATATAT [GTGCAC_site9528]”, for which the “gcPBM binding intensity (ln)” value is 9.85 ± 0.45.

For the sequence ATAAATTATATTCAAGTGCATGTAACTTATTATTAT, the “gcPBM binding intensity (ln)” value stood at 8.29 ± 0.32.

For the sequence TATTTTTATAAGAGCATGCACTGTTTAAAATGGTAT, the “gcPBM binding intensity (ln)” value stood at 8.37 ± 0.45.

For “AAAAAAAAAAAAAGCACACATATAAATATGAATAAA [CACACA_site1393]”, the “gcPBM binding intensity (ln)” value worked out at 8.39 ± 0.085.

“TTTCTTCGAAATAGAACACTTGTGCAAAATAAGCAA [XGTACX_negctrl_site361]”: the “gcPBM binding intensity (ln)” value is 9.9 ± 0.23.

“ATATATATATATAATGCACACATTATAAATTATGTA [CACACA_site5802]”: the “gcPBM binding intensity (ln)” value turned out to be 11.1 ± 0.26.

In the case of “TGTATGTTATATACAACACACAAAAAAAAACAAGTT [CACACA_site301]”, the “gcPBM binding intensity (ln)” value worked out at 7.62 ± 0.7.

As to “TATATCTATTTCAAATGTACTTATATGATTCTTATA [XGTACX_site6277]”, the “gcPBM binding intensity (ln)” value was 7.67 ± 0.2.

In the case of “ATATATTTGATAAGAGTGCACAAATACATACATACA [GTGCAC_site9704]”, the “gcPBM binding intensity (ln)” value was 10.94 ± 0.071.

Regarding TCGTGGTTTTAATAAGTGCGCAATTTAAATATTTTT, the “gcPBM binding intensity (ln)” value is 9.31 ± 0.18.

Consider “CATTTTTTTTTATAAATACACACGTACGGGTGCATA [CACACA_site1569]”, for which the “gcPBM binding intensity (ln)” value turned out to be 8.54 ± 0.54.

In the case of “TTAAAAGAATATAATGCACACATTATTTTATTTTAT [CACACA_site3772]”, the “gcPBM binding intensity (ln)” value was found to be 10.9 ± 0.73.

For “TATATTATTAATTAAGCACACATTATTTTTATAATA [CACACA_site3982]”, the “gcPBM binding intensity (ln)” value came out at 8.54 ± 0.3.

Take “TGATTATAAAAGTAGGTGCTACAAAAATTACACATT [GTGCAC_site9530]”: the “gcPBM binding intensity (ln)” value stood at 8.7 ± 0.45.

Take “ACTAATAATTTGTCGGTGCATAAAATTATTTTTATT [GTGCAC_site9840]”: the “gcPBM binding intensity (ln)” value is 10.8 ± 0.43.

For “TACAGATACAGATACACACACACACCGAAATAAATA [CACACA_site4865]”, the “gcPBM binding intensity (ln)” value came out at 7.84 ± 0.37.

Consider ATGAAATATTTATTTGTGCACTTAATTTGTTGGAAA, for which the “gcPBM binding intensity (ln)” value turned out to be 11.2 ± 0.21.

With TGATTCTAACTTATGGTGCAACATTATGGACACCGT, the “gcPBM binding intensity (ln)” value amounted to 10.3 ± 0.35.

On to TAATAAAATATGTACGTGCACATAATTATACTAAAA, for which the “gcPBM binding intensity (ln)” value amounted to 10.3 ± 0.18.

Regarding “ATATATATATATATATGTACTTATAAGGTATATTTA [XGTACX_site3327]”, the “gcPBM binding intensity (ln)” value is 9.35 ± 0.52.

Take “ATTTCTCAATCGTAATGTACAAAAAAAAGGGAAAAG [XGTACX_site2781]”: the “gcPBM binding intensity (ln)” value stood at 7.9 ± 0.58.

For the sequence CAACCTTTTTTGTTGGTGCATAATTTTTTTTTCTTT, the “gcPBM binding intensity (ln)” value was found to be 10.9 ± 0.52.

As to “ACTACATAATACTATTCACACATTTTTTTTTTTTTT [CACACA_site5794]”, the “gcPBM binding intensity (ln)” value stood at 7.83 ± 0.58.

For ATATATATATATATAGTGCATAAAATAAGTTTCTAA, the “gcPBM binding intensity (ln)” value stood at 10.8 ± 0.21.

As for AATATTCAATATAAAGTGCATTATTGTGGACCTAAT, the “gcPBM binding intensity (ln)” value stood at 11.3 ± 0.65.

On to “TTGTATGCTTCCCGACTACATTATGCCATAAATGTA [TGCATGCA_negctrl_site136]”, for which the “gcPBM binding intensity (ln)” value was determined as 7.92 ± 0.49.

Regarding TTAAAAAATATATGCGTGCACTAATATTTCATATGC, the “gcPBM binding intensity (ln)” value was 11.5 ± 0.2.

As for “ATGTGATAGAAGTACACACACATATGTATTTATAAT [CACACA_site5075]”, the “gcPBM binding intensity (ln)” value was 7.84 ± 0.59.

As for “CGAATAAATATATGTAGTACATGTTGTAGATAATTT [XGTACX_site1218]”, the “gcPBM binding intensity (ln)” value is 8.01 ± 0.48.

“TTATTATTATATGAATGTACTTAAAAATACATTTTG [XGTACX_site2959]”: the “gcPBM binding intensity (ln)” value was determined as 7.43 ± 0.49.

With “AAATTAAAGGCATAAAAGAAAATATTTAATAAAAAA [CACACA_negctrl_site1689]”, the “gcPBM binding intensity (ln)” value was found to be 7.71 ± 0.73.

Turning to AAAAAAAAAATACAGGTGCAATAAGAAAAAAATGGT, the “gcPBM binding intensity (ln)” value was 11.4 ± 0.57.

Turning to “ATAATTATTAATATAGTGCATTGGCATAATAATATA [GTGCAC_site9810]”, the “gcPBM binding intensity (ln)” value is 9.89 ± 0.2.

For “TTTTTTTCATAAGAAGCACACAAAAAATGATAGAGA [CACACA_site8401]”, the “gcPBM binding intensity (ln)” value stood at 8.29 ± 0.4.

With “AAATATTTGTGTGGTTGTACTATAATGATAAAAATA [XGTACX_site7703]”, the “gcPBM binding intensity (ln)” value was 8.14 ± 0.42.

Consider “AGACCTTTAATTTGTGTGCACATAATTAGTGTACAT [GTGCAC_site9434]”, for which the “gcPBM binding intensity (ln)” value turned out to be 9.96 ± 0.16.

For “CCATCTTTTTTACGATGTACAAGTATAAGGTATACG [XGTACX_site2697]”, the “gcPBM binding intensity (ln)” value came out at 7.76 ± 0.46.

With “ATGTTACACCGACACACACACATAAAAAAACAAAAA [CACACA_site5750]”, the “gcPBM binding intensity (ln)” value came to 8.15 ± 0.34.

For “TAATATAATCTGAGTGCACACAAATAAATAAACATA [CACACA_site8032]”, the “gcPBM binding intensity (ln)” value was determined as 10.5 ± 0.14.

As to “AGAATTATTGTTAATGCATGTGGAAGTTAAAATATT [TGCATGCA_site188]”, the “gcPBM binding intensity (ln)” value amounted to 8.48 ± 0.69.

On to “ATGAATAAATGAACATGTACATATATATATATATTA [XGTACX_site5005]”, for which the “gcPBM binding intensity (ln)” value worked out at 7.76 ± 0.47.

Regarding “TTAACGTAAAATATAGTGCATAGTATCATATTGATA [GTGCAC_site9527]”, the “gcPBM binding intensity (ln)” value turned out to be 9.5 ± 0.099.

Regarding “AAATAAAATAATAAAACATGCAAAAATAATGATTTA [TGCATGCA_site415]”, the “gcPBM binding intensity (ln)” value was determined as 7.71 ± 0.76.

With “TGAAAAAAAAAATGCACACGCATACAGATAATATGT [CACACA_site4526]”, the “gcPBM binding intensity (ln)” value is 8.62 ± 0.51.

Turning to “AATTGTGCATTATATTGTACACGTGTTGTATATATT [XGTACX_site975]”, the “gcPBM binding intensity (ln)” value was determined as 11.1 ± 0.4.

On to “TAAATATATTTCATGACATGCAACTTGTTTTTTTGT [TGCATGCA_site456]”, for which the “gcPBM binding intensity (ln)” value was 7.63 ± 0.7.

With “TTATATTATTCGTGTGTGCACGATATTTCATAATTG [GTGCAC_site9767]”, the “gcPBM binding intensity (ln)” value came out at 10.1 ± 0.2.

For “ATTTAAATACAAAATTGTACTTTTCTATATTTAACA [XGTACX_site6146]”, the “gcPBM binding intensity (ln)” value was determined as 7.79 ± 0.41.

In the case of “TATATTAATAAAGGTACTACACGGAAATGGAAATAT [XGTACX_site7760]”, the “gcPBM binding intensity (ln)” value was 8.58 ± 0.67.

These data come from the supplement of paper PMC11417369.
